Test results from a collection of fitness landscapes (doi:10.1126/science.1257360).
In all, about 140,000 sequences were measured (“enrichment ratio after two sorts for PhoP signalling”: median about 0, highest 2% from about 11 on). The sample as a whole holds a higher share of the highest values than the screen did.

B1: PhoQ; a variant is named by its letters at X, in order, P23837 (parent)
chain: MKKLLRLFFPLSLRVRFLLATAAVVLVLSLAYGMVALIGYSVSFDKTTFRLLRGESNLFYTLAKWENNKLHVELPENIDKQSPTMTLIYDENGQLLWAQRDVPWLMKMIQPDWLKSNGFHEIEADVNDTSLLLSGDHSIQQQLQEVREDDDDAEMTHSVAVNVYPATSRMPKLTIVVVDTIPVELKSSYMVWSWFIYVLSANLLLVIPLLWVAAWWSLRPIEALAKEVRELEEHNRELLNPATTRELTSLVRNLNRLLKSERERYDKYRTTLTDLTHSLKTPLXXLQXXLRSLRSEKMSVSDAEPVMLEQISRISQQIGYYLHRASMRGGTLLSRELHPVAPLLDNLTSALNKVYQRKGVNISLDISPEISFVGEQNDFVEVMGNVLDNACKYCLEFVEISARQTDEHLYIVVEDDGPGIPLSKREVIFDRGQRVDTLRPGQGVGLAVAREITEQYEGKIVAGESMLGGARMEVIFGRQHSAPKDE

Variants of: B1
Test: enrichment ratio after two sorts for PhoP signalling (ratio (wild type AVST 3.29)); higher = more functional
Details: with PhoP (E. coli)

Going from TRIL to WDTG, the enrichment ratio falls from 5.95 to ≤ 0.25.

RKRR and VQAF cannot be ordered by enrichment ratio: ≤ 0.25 for the first, ≤ 0.25 for the second.

TDFE and NRKC cannot be ordered by enrichment ratio: ≤ 0.25 for the first, ≤ 0.25 for the second.

Going from KMVF to SILL, the enrichment ratio rises from ≤ 0.25 to 1.4.

Going from SYLL to SSLL, the enrichment ratio rises from 0.392 to 19.9.

Going from QEGV to TMHV, the enrichment ratio rises from ≤ 0.25 to 0.946.

SRGV and YTGV cannot be ordered by enrichment ratio: ≤ 0.25 for the first, ≤ 0.25 for the second.

Compared with KCGV, STGV is higher in enrichment ratio: ≤ 0.25 for the first, 13.4 for the second.

Compared with KYGV, TMGV is higher in enrichment ratio: ≤ 0.25 for the first, 12.1 for the second.

Compared with SEGV, FHNP is lower in enrichment ratio: 11.7 for the first, ≤ 0.25 for the second.

WDYS and LVGT cannot be ordered by enrichment ratio: ≤ 0.25 for the first, ≤ 0.25 for the second.

RDTF and VQAH cannot be ordered by enrichment ratio: ≤ 0.25 for the first, ≤ 0.25 for the second.

PCAG and LCRQ cannot be ordered by enrichment ratio: ≤ 0.25 for the first, ≤ 0.25 for the second.

YPYC and SHQH cannot be ordered by enrichment ratio: ≤ 0.25 for the first, ≤ 0.25 for the second.

Compared with THQH, TLKH is lower in enrichment ratio: 23.5 for the first, ≤ 0.25 for the second.

KSQH and NHQH cannot be ordered by enrichment ratio: ≤ 0.25 for the first, ≤ 0.25 for the second.

Going from TLQH to RRNN, the enrichment ratio falls from 21.1 to ≤ 0.25.

Going from TVNT to AHNM, the enrichment ratio falls from 8.93 to 5.49.

NMYM and TQPV cannot be ordered by enrichment ratio: ≤ 0.25 for the first, ≤ 0.25 for the second.

Compared with MGLT, MGAQ is higher in enrichment ratio: 5.67 for the first, 18.9 for the second.

Compared with TGAN, MGAT is higher in enrichment ratio: 2.47 for the first, 18.8 for the second.

MGNT and MGNL cannot be ordered by enrichment ratio: ≤ 0.25 for the first, ≤ 0.25 for the second.

First: MGAN
Second: MKAQ
The enrichment ratio of the first is higher: 12.6 for the first, ≤ 0.25 for the second.

QRAQ and MGKR cannot be ordered by enrichment ratio: ≤ 0.25 for the first, ≤ 0.25 for the second.

First: MGWN
Second: MGDN
The enrichment ratio of the first is higher: 18.9 for the first, ≤ 0.25 for the second.

REVQ and RQWC cannot be ordered by enrichment ratio: ≤ 0.25 for the first, ≤ 0.25 for the second.

SLFD and VERW cannot be ordered by enrichment ratio: ≤ 0.25 for the first, ≤ 0.25 for the second.

LTMP and VRTD cannot be ordered by enrichment ratio: ≤ 0.25 for the first, ≤ 0.25 for the second.

Compared with TDMT, QVFF is lower in enrichment ratio: 10.8 for the first, ≤ 0.25 for the second.

Going from MKFN to MIFN, the enrichment ratio rises from ≤ 0.25 to 11.

Compared with YTFN, MGFN is higher in enrichment ratio: ≤ 0.25 for the first, 11.6 for the second.

Compared with MTFN, TGFN is lower in enrichment ratio: 16.9 for the first, ≤ 0.25 for the second.

First: MGCS
Second: MGAG
The enrichment ratio of the first is higher: 6.13 for the first, 1.81 for the second.

First: MGAI
Second: QLDR
The enrichment ratio of the first is higher: 16.1 for the first, ≤ 0.25 for the second.

First: GINV
Second: SIAD
The enrichment ratio of the first is lower: ≤ 0.25 for the first, 7.06 for the second.

YITI and YTPA cannot be ordered by enrichment ratio: ≤ 0.25 for the first, ≤ 0.25 for the second.

PENS and SNDM cannot be ordered by enrichment ratio: ≤ 0.25 for the first, ≤ 0.25 for the second.

Compared with YECC, YECI is lower in enrichment ratio: 56.2 for the first, 0.32 for the second.

First: FTCV
Second: YECS
The enrichment ratio of the first is lower: 0.528 for the first, 14.8 for the second.

First: FTCQ
Second: YECH
The enrichment ratio of the first is higher: 7.15 for the first, 6.45 for the second.

Compared with YEES, YECV is higher in enrichment ratio: ≤ 0.25 for the first, 22.8 for the second.

Compared with YECQ, YEQP is lower in enrichment ratio: 30.7 for the first, ≤ 0.25 for the second.

FTCC and YECK cannot be ordered by enrichment ratio: ≤ 0.25 for the first, ≤ 0.25 for the second.

PGAC and FIVG cannot be ordered by enrichment ratio: ≤ 0.25 for the first, ≤ 0.25 for the second.

QDLS and SRLG cannot be ordered by enrichment ratio: ≤ 0.25 for the first, ≤ 0.25 for the second.

KSLG and PSLG cannot be ordered by enrichment ratio: ≤ 0.25 for the first, ≤ 0.25 for the second.

First: SILG
Second: TSLG
The enrichment ratio of the first is lower: 8.57 for the first, 14.5 for the second.

Compared with SSLG, YYHP is lower in enrichment ratio: 16.1 for the first, ≤ 0.25 for the second.

DLTQ and ANPT cannot be ordered by enrichment ratio: ≤ 0.25 for the first, ≤ 0.25 for the second.
